Measured values reported in PubChem BioAssay (EPA / NIEHS).
Inconclusive results are not listed. Calls of active or inactive are those of the source. The calls were made as follows: active = hit-call score of the fitted dose curve at least 0.9, where 1 is the maximum; inconclusive = response in the unintended direction; inactive = score below 0.9.

What follows are compounds tested against Nuclear receptor subfamily 1 group I member 3 (Homo sapiens) (UniProt Q14994) (assay: ATG_CAR_TRANS: Attagene TRANS-FACTORIAL HepG2 Assay for human Constitutive Androstane Receptor (CAR) (AID 2282969;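 also: activators raise reporter mRNA above DMSO so AC50 marks induction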)). Conditions: HepG2 Attagene TRANS-FACTORIAL CAR reporter.
Nuclear receptor subfamily 1 group I member 3 (Homo sapiens), sequence (Q14994 whole entry, looked up): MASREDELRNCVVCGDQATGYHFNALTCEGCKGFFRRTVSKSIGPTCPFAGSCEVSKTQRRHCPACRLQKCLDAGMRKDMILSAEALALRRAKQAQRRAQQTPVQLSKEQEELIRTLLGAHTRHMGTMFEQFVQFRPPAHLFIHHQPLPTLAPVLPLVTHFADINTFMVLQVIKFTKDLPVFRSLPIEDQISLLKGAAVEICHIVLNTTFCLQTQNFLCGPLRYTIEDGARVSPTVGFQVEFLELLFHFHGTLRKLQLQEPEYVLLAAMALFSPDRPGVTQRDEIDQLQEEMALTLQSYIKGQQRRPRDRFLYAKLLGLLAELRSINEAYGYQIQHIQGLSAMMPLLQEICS
Protocol: ATG_TRANS is a cell-based, multiplexed-readout assay that uses HepG2, a human liver cell line, with measurements taken at 24 hours after chemical dosing in a 24-well plate.ATG_CAR_TRANS is one of 30 assay component(s) measured or calculated from the ATG_TRANS assay. It is designed to make measurements of mRNA induction, a form of inducible reporter, as detected with fluorescence intensity signals by Reverse transcription polymerase chain reaction (RT-PCR) and Capillary electrophoresis technology.Data from the assay component ATG_CAR_TRANS was analyzed into 1 assay endpoint. This assay endpoint, ATG_CAR_TRANS, was analyzed in the positive analysis fitting direction relative to DMSO as the negative control and baseline of activity. Using a type of inducible reporter, measures of mRNA for gain-of-signal activity can be used to understand the reporter gene at the transcription factor-level as they relate to the gene NR1I3. Furthermore, this assay endpoint can be referred to as a primary readout, because this assay has produced multiple assay endpoints where this one serves a reporter gene function. To generalize the intended target to other relatable targets, this assay endpoint is annotated to the nuclear receptor intended target family, where the subfamily is non-steroidal.
Human liver HepG2 cells are transiently transfected with multiple reporter transcription units (MRTUs) in 6-well plates using FuGene 6 reagent (Roche; 3 ml FuGene/1 mg DNA). The MRTU constructs are regulated by a cis-regulating element (promoter). […] A major difference between the CIS and TRANS system is that in CIS activities of endogenous TFs are measured, whereas the TRANS assay evaluates changes in activities of exogenous, chimeric NR-Gal4 proteins. […] At the end of 24 hour incubation, total RNA was isolated using TriZol reagent (Invitrogen). The isolated RNA is then reverse-transcribed using oligo(dT) primer and Mo-MLV reverse transcriptase (Invitrogen) with DNAse I (Ambion) treatment for 30 min. The one-tenth of the produced cDNA was amplified by PCR using Taq DNA polymerase (Invitrogen) and two reporter sequence-specific primers. The PCR products were fluorescently labeled by primer extension with 6-arboxyfluorescein (6-FAM) 5'-labeled reporter sequence-specific primer (2 min at 95 C, 20 s at 68 C and 10 min at 72 C) and these products were digested with 5U of HpaI (New England Biolabs) for 2h at 37 C. The fragments were purified using Qiaquick PCR columns (Qiagen), analyzed on an ABI 3130xL genetic analyzer (Applied Biosystems) with peak positions identified by using a set of X-rhodamine (ROX)-labeled MapMarker1000 molecular weight standards (BioVentures). The raw capillary electrophoresis data was processed using Attagraph software (Attagene).

outcome, inactive:
CC=Cc1ccc(OCC)c(O)c1
OC[C@H]1O[C@@H]2O[C@H]3[C@H](O)[C@@H](O)[C@@H](O[C@H]4[C@H](O)[C@@H](O)[C@@H](O[C@H]5[C@H](O)[C@@H](O)[C@@H](O[C@H]6[C@H](O)[C@@H](O)[C@@H](O[C@H]7[C@H](O)[C@@H](O)[C@@H](O[C@H]8[C@H](O)[C@@H](O)[C@@H](O[C@H]9[C@H](O)[C@@H](O)[C@@H](O[C@H]1[C@H](O)[C@H]2O)O[C@@H]9CO)O[C@@H]8CO)O[C@@H]7CO)O[C@@H]6CO)O[C@@H]5CO)O[C@@H]4CO)O[C@@H]3CO
C=CCN(CC=C)CC=C
C#CC(C)N(C)C(=O)Nc1ccc(Cl)cc1 (stereo not given)
C=CC(=O)OCCCC
O=C(Nc1ccc2c(c1)Cc1ccccc1-2)C(F)(F)F
CC(=O)O[C@@H]1CC2CCC1(C)C2(C)C (stereo not given in full)
CCOc1ccc(N=Nc2ccc(C=Cc3ccc(N=Nc4ccc(OCC)cc4)cc3S(=O)(=O)O)c(S(=O)(=O)O)c2)cc1
C=CCCCCCCCCCC
CCCOC(=O)c1c(Cl)c(Cl)c(Cl)c(Cl)c1C(=O)OCCC
COC(=O)c1ccc(OC)cc1
C[C@H]1C[C@@H](O)CC(C)(C)C1
CC1(C)COCN1
CCCCOCC
NCCNc1cccc2ccccc12
O=C(O)c1ccc(O)cc1
CC(Oc1cc(Cl)ccc1Cl)C(=O)O (stereo not given)
CCCCCCCC(=O)OCCCCCC
CC1(C)C2=CCCC(C)(C)[C@]23CC[C@H]1C3
CCCCCCCC/C=C\CCCCCCCC(=O)OCC
COc1ccc(N=Nc2cc(C)c(N=Nc3ccc(S(=O)(=O)O)cc3)cc2OC)cc1
C1=CC2C3C=CC(C3)C2C1 (stereo not given)
O=C1OC(=O)c2c(Cl)c(Cl)c(Cl)c(Cl)c21
CC(=O)O[C@H]1C[C@@H]2CC[C@@]1(C)C2(C)C
CCCCCCCCc1ccc(S(=O)(=O)O)cc1
C=C[Si]1(C)O[Si](C)(C=C)O[Si](C)(C=C)O[Si](C)(C=C)O1 (stereo not given)
O=C1c2ccccc2C(=O)c2c(O)ccc(O)c21
C1CCCCC1
NCC1CCCC(CN)C1 (stereo not given)
C=Cc1ccc(C)cc1
CCCC(=O)OC(C)(C)Cc1ccccc1
COc1ccc(N)c([N+](=O)[O-])c1
Nc1ccc(N)c2c1C(=O)c1ccccc1C2=O
C=Cc1ccc(C(C)(C)C)cc1
Cc1c(C2(c3cc(Br)c(O)c(Br)c3C)OS(=O)(=O)c3ccccc32)cc(Br)c(O)c1Br
COc1cccc(OC)c1O
Cc1cccc(Nc2ccccc2)c1
Cc1ccc(-c2ccccc2)cc1
Cc1ccc(OC(=O)c2ccccc2O)cc1
CC/C=C\CC/C=C/CO
